# Source: the supplement of paper PMC6555819
# Columns and labels:
# Test in all cases: PBM binding z-score (relative to random genomic background probes); higher = stronger binding; sequences stand for … in GC…GCGATTGACAGCGTAGAATGAAGG
# [1] = system: FXR:RXRa (NR concentration 270 nM, RXRa partner concentration 90 nM)
# Outline: (§1)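 For binding z-scores, the reference was random background probes on custom Agilent 4×180K protein-binding microarrays. These arrays were incubated 1 h with ligand-free nuclear receptor dimers in PBS pH 7.4, 2% milk, 0.02% Triton X-100, 1 mM DTT, 0.2 mg/mL BSA and 0.4 mg/ml salmon testes DNA. Fluorescence was scanned after antibody detection of each partner (one per run) and regression-normalized.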
# [2] = system: LXRa:RXRa (NR concentration 270 nM, RXRa partner concentration 90 nM)
# Outline: as §1
# [3] = system: LXRa homodimer (NR concentration 270 nM)
# Outline: as §1
# [4] = system: LXRb:RXRa (NR concentration 270 nM, RXRa partner concentration 90 nM)
# Outline: as §1
# [5] = system: LXRb homodimer (NR concentration 270 nM)
# Outline: as §1
# [6] = system: PPARa:RXRa (NR concentration 270 nM, RXRa partner concentration 90 nM)
# Outline: as §1
# [7] = system: PPARg:RXRa (NR concentration 180 nM, RXRa partner concentration 90 nM)
# Outline: as §1
# [8] = system: PPARg:RXRa 270nM:90nM, anti-RXR (NR concentration 270 nM, RXRa partner concentration 90 nM)
# Outline: as §1
# [9] = system: PPARg:RXRa 30nM:10nM, anti-RXR (NR concentration 30 nM, RXRa partner concentration 10 nM)
# Outline: as §1
# [10] = system: PPARg:RXRa 90nM:30nM, anti-RXR (NR concentration 90 nM, RXRa partner concentration 30 nM)
# Outline: as §1
# [11] = system: PPARg:RXRa DBDmut IVT, anti-RXR (DBD mutation: RXRa K156A/R161A, NR concentration 270 nM, RXRa partner concentration 90 nM)
# Outline: as §1
# [12] = system: PPARg:RXRa IVT, anti-PPARg (NR concentration 270 nM, RXRa partner concentration 90 nM)
# Outline: as §1
# [13] = system: PPARg DBDmut:RXRa IVT, anti-PPARg (DBD mutation: PPARg1 K132A/R137A, NR concentration 270 nM, RXRa partner concentration 90 nM)
# Outline: as §1
# [14] = system: PPARg DBDmut IVT, anti-PPARg (DBD mutation: PPARg1 K132A/R137A, NR concentration 270 nM)
# Outline: as §1
# [15] = system: PPARg homodimer (NR concentration 180 nM)
# Outline: as §1
# [16] = system: PXR:RXRa (NR concentration 270 nM, RXRa partner concentration 90 nM)
# Outline: as §1
# [17] = system: PXR homodimer (NR concentration 270 nM)
# Outline: as §1
# [18] = system: RARa:RXR (NR concentration 270 nM, RXRa partner concentration 90 nM)
# Outline: as §1
# [19] = system: RARa homodimer (NR concentration 270 nM)
# Outline: as §1
# [20] = system: RARb:RXRa (NR concentration 270 nM, RXRa partner concentration 90 nM)
# Outline: as §1
Sequence,PBM binding z-score [1],PBM binding z-score [2],PBM binding z-score [3],PBM binding z-score [4],PBM binding z-score [5],PBM binding z-score [6],PBM binding z-score [7],PBM binding z-score [8],PBM binding z-score [9],PBM binding z-score [10],PBM binding z-score [11],PBM binding z-score [12],PBM binding z-score [13],PBM binding z-score [14],PBM binding z-score [15],PBM binding z-score [16],PBM binding z-score [17],PBM binding z-score [18],PBM binding z-score [19],PBM binding z-score [20]
GCTGGCAGGCCATTTGGGTCACTCAATGACGGGC,0.108,0.0335,-0.419,-0.156,-0.843,1.3,0.526,0.786,-0.361,0.136,0.621,1.63,-1.06,-1.22,-0.317,0.654,0.117,0.679,-0.882,1.63
CTTCCAAGGTCAAGGTCAGTGAAAGAGACTCGAA,7.44,6.06,1.86,4.85,1.61,6.31,6.43,6.37,3.11,5.13,3.34,4.97,0.569,0.303,3.58,4.76,1.05,5.07,0.686,5.83
CAAACTTGGTCACCGGAAGGTCAAAGTCCGCATG,3.58,3.72,3.5,3.39,0.75,3.7,2.29,3,0.605,2.01,2.35,3.45,0.726,1.15,2.58,4.26,1.08,4.78,0.786,3.77
TGAATGAGGTTATAAGATCAGGCAACGTTGCAAA,1.34,1.51,-0.418,1.22,-0.11,2.69,1.48,2.02,1.21,1.73,0.78,1.81,1.1,0.207,0.125,0.75,-0.349,1.52,0.212,1.24
TCTTGTAGATCAAGCAGGTTAAGAAAGCCTGAGT,0.0308,0.414,-0.381,0.385,-0.415,0.741,-0.57,1.21,2.46,1.7,1.72,0.78,0.218,0.401,0.138,0.519,0.388,0.546,-0.0455,0.228
GCTAGTTGGTCAGTAAAAGCTCACACACCGGTCG,-0.135,-0.249,-0.0683,-0.56,-0.539,-0.386,0.13,-0.0391,-0.355,-0.193,0.623,-0.0359,-1.02,-0.165,-0.00408,-0.622,-0.0329,-0.419,0.154,0.596
GCTTACGGGTCAAAGATTATAGCATGAATAGAAT,5.74,3.66,-0.0414,3.8,0.557,5.34,6.3,6.09,3.92,5.77,3.85,3.76,1.41,1.16,1.35,3.23,-0.0668,4.47,0.373,3.39
TCATATGGGTAATACAGGTGAAAGTCGGCATCTA,0.355,1.4,0.0107,0.779,-0.138,1.82,1.1,2.13,2.8,2.4,3.38,2.88,1.3,0.765,0.704,0.281,-0.317,0.653,0.182,0.214
TCATATAGGTAAGTGCTAGGTGAAAGTCCGATCT,0.366,0.752,0.094,0.207,0.122,0.896,0.556,2.06,3.39,2.49,3.42,2.48,0.55,0.697,0.802,0.193,0.147,0.223,1.04,0.4
ATATGTAGGTTAAGGGTCACTCAGGTTGGTTCGC,4.78,4.46,1.96,4.27,1.2,6.85,11.8,10.2,10.8,11.2,7.97,8.15,1.94,2.59,3.56,5.09,1.94,6.1,2.24,3.95
TCATATAGATAAAAGGTGAAAGTCGGTGTGGTAA,1.52,1.57,0.231,1.67,-0.152,3.28,3.63,5.16,5.42,5.56,3.23,2.25,0.674,0.805,1.56,1.12,0.535,1.83,1.65,1.73
GCTTGTAGATCATGGTTAAGAAAGACTAAGCTAA,-0.444,-0.5,-0.382,-0.729,-0.647,-0.285,-0.054,0.171,-0.126,-0.187,0.856,0.283,0.687,-0.0333,0.17,-0.334,-0.29,-0.161,-0.00288,-0.371
TCTATTAGTTGATTAGGGCAGCCGAAACAGCGGA,0.608,0.627,0.0696,0.52,0.663,1.01,0.0121,1.92,3.66,2.93,1.91,1.17,1.45,0.97,0.935,0.355,0.226,0.394,0.461,0.624
